Source: PubChem
Rows were chosen to be rich in hits. Some 1.2% of all compounds tested hit in one or more screens of this group.
PriA SSB inh: blocks PriA binding to SSB C-terminal tail | AlphaScreen SSBct-PriA binding, biotinylated peptide | inhibition, % at 33 µM | 430,000 tested, 0.6% active; in the data active = inhibition mostly above about 37%, no sharp cut-off; inactive = mostly below about 20%;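 also: plate controls were negative control peptide for no effect and reference peptide for full effect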
FadD28 binding: inhibitors of Mycobacterium tuberculosis FadD28 bisubstrate binding; FadD28 bisubstrate probe binding, fluorescence polarization; inhibition, % at 12.5 µM; 360,000 tested, 0.22% active; in the data active = inhibition above about 8.5%, passing the limit was not always enough; inconclusive = no clear call, values can overlap the other calls
UGM FP inh: blocks M. tuberculosis UGM enzyme; P9WIQ1; purified UGM, fluorescence polarization probe displacement; inhibition, % at 10 µM; 320,000 tested, 0.06% active; in the data active = inhibition above about 10%, passing the limit was not always enough; inconclusive = no clear call, values can overlap the other calls
Target sequence (P9WIQ1 whole entry, looked up): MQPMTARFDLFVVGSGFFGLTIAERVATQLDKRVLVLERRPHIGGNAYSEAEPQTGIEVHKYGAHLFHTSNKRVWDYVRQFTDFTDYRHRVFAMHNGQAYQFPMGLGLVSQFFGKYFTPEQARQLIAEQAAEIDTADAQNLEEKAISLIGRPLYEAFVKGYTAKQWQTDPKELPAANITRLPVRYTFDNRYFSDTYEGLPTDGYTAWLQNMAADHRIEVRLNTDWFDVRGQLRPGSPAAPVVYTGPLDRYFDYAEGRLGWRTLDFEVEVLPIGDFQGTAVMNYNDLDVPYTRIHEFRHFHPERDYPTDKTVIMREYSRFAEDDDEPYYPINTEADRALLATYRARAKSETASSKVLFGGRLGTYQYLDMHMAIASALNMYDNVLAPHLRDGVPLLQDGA
PrP UTR inh: suppresses PrP 5' UTR mRNA reporter expression; cell-based PrP 5' UTR mRNA reporter, plate reader; inhibition, % (test concentration not listed); 340,000 tested, 0.35% active; AID 488862; in the data active = inhibition above about 52%; also: 0 = median of the neutral control wells
PrPC TRFRET: inhibitors of human cell surface prion protein PrPC; P04156; inhibition, % at 13.8 µM; TR-FRET read-out; 370,000 tested, 0.43% active; in the data active = inhibition above about 24%; also: 0% = median of the test wells and 100% = reference compound wells
Rv3671c inh: Rv3671c (M. tuberculosis) protease inhibition. 320,000 tested, 0.048% active. inhibition, % at 5.96 µM. AID 2606. P9WHR9; in the data active = inhibition above about 38%;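 also: extracellular domain of Rv3671c used as enzyme; 0% = enzyme with DMSO and 100% = no enzyme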
An asterisk follows results filed as active; ? = inconclusive; . = no result shown; + = active, no number; ! = not active in a repeat.

SMILES | PriA SSB inh | FadD28 binding | UGM FP inh | PrP UTR inh | PrPC TRFRET | Rv3671c inh
CCn1nc([N+](=O)[O-])c(C(C#N)c2nc3cc(C(F)(F)F)ccc3s2)c(Cl)c1=O (centres undefined) | 73* | 45* | 3 | -32 | -31 | 22
O=c1ccc(-c2cccs2)nn1CCNS(=O)(=O)c1cccs1 | -13 | . | . | . | . | .
CCN(CC)CCn1c(O)c(N=O)c2ccccc21 | -6 | 2 | 2 | 0 | -8 | 3
O=[N+]([O-])c1ccccc1Nc1nc(-c2cccnc2)cs1 | 52* | -2 | 0 | -15 | -19 | 0
CN(C)c1ccc(CCNC(=O)Cc2ccc(F)cc2)cc1 | -1 | . | . | . | . | .
O=C(c1ccc(Cl)s1)N(Cc1cccnc1)c1nc2cc3c(cc2s1)OCO3 | -10 | . | . | . | . | .
COc1ccccc1CCNC(=O)c1sc(NC(=O)Nc2cccc(Cl)c2)nc1C | -8 | . | . | . | . | .
O=C(CNCc1ccccn1)Nc1cc(S(=O)(=O)N2CCCCC2)ccc1Cl | 41* | -1 | -1 | 10 | 1 | -5
CCOc1ccc2ccccc2c1C(=O)NC[C@@H](c1cccs1)N1CCOCC1 | 8 | . | . | . | . | .
CC/C(=C\c1ccc(N(C)C)cc1)c1ccncc1 | 49* | 2 | . | -31 | 0 | .
COc1ccc(-c2ccc(C)c(NC(=O)COc3ccccc3)c2)nn1 | 3 | . | . | . | . | .
CCn1c2ccccc2c2cc(Nc3cc(C)nc4ncnn34)ccc21 | 2 | 1 | -2 | 68* | 21 | -1
Oc1ccc(Cn2ccnc2)c2cccnc12 | 99* | -1 | 1 | -6 | 2 | -4
CSc1ccccc1NC(=O)c1cc(=O)c(OCc2ccccc2)co1 | 7 | . | . | . | . | .
O=C(CNC1CCCCC1)Nc1cccc([N+](=O)[O-])c1 | 3 | -3 | 1 | -24 | -14 | 1
C#CCOCCOCCOCCNc1nc(N2CCOCC2)nc(N2CCN(C(=O)CCCCCCCCCCNC(=O)[C@H]([C@@H](C)CC)n3cc(CCCCN=C(N)N)nn3)CC2)n1 | 8 | -3 | 1 | -10 | 4 | -7
CCCC(CCC)=NNc1ccc(S(=O)(=O)Nc2ccccc2OC)cc1[N+](=O)[O-] | 41* | -3 | 2 | -10 | 2 | -2
COc1cc(/C=C2/S/C(=N/S(=O)(=O)c3ccccc3)NC2=O)c([N+](=O)[O-])cc1OC | . | 4 | -4 | -15 | -19 | -4
CCOc1ccc(N)c([N+](=O)[O-])c1 | 39* | . | . | . | . | .
CC(=O)c1ccc(N=Nc2ccc(N(C)C)cc2)cc1 | 1 | -1 | 2 | 5 | 9 | 2
Nc1ncn([C@@H]2O[C@H](CO)[C@@H](O)[C@H]2O)c(=O)n1 | 4 | 0 | 1 | 15 | 42* | -2
Cc1cc(O)c([C@H](c2ccncc2)N2CCN(c3ccccc3F)CC2)c(=O)n1Cc1cccnc1 | -10 | . | . | . | . | .
O=C(CSc1nnc(-c2ccccc2)o1)Nc1ccccc1C(F)(F)F | -10 | . | . | . | . | .
CC(C)(C)C(=O)NC(Nc1cccc2cccnc12)C(Cl)(Cl)Cl (centres undefined) | 87* | -3 | -2 | -21 | 8 | -8
CCOC(=O)CCC(=O)N1CCN(Cc2nc(C(C)(C)C)cs2)CC1 | -18 | . | . | . | . | .
SMILES | PriA SSB inh | FadD28 binding | UGM FP inh | PrP UTR inh | PrPC TRFRET | Rv3671c inh
COc1cc(/C=C2\CC/C(=C\c3cc(OC)c(OC)c(OC)c3)C2=O)cc(OC)c1OC | 1 | -2 | 0 | -12 | -7 | -19
O=C(CCCS(=O)(=O)c1ccc(Cl)cc1)Nc1nnc(-c2ccno2)o1 | -9 | . | . | . | . | .
Cc1cc(C)nc(NS(=O)(=O)c2ccc(N)cc2)n1 | -3 | -2 | -3 | -10 | -2 | 2
COc1ccc([C@H]2CCN(C(=O)c3ccc(OC(F)(F)F)cc3)C2)cc1 | -4 | . | . | . | . | .
COc1ccccc1N1CCN(C(=O)Cc2csc(Nc3ccccc3)n2)CC1 | 6 | . | . | . | . | .
CC1CCc2c(sc3c2C(=O)NC(c2ccccn2)N3)C1 (centres undefined) | 67* | . | . | . | . | .
COC(=O)Cn1c(=NC(=O)c2ccc3ncsc3c2)sc2cc([N+](=O)[O-])ccc21 | -20 | . | . | . | . | .
CC1(C)CC(=O)C2=C(C1)NC1=C(C(=O)c3ccccc31)C2c1cc([N+](=O)[O-])ccc1O (centres undefined) | 4 | 21* | -2 | -32 | -8 | 27
O=C(CCCN1C(=O)/C(=C/c2ccco2)SC1=S)Nc1cccc(C(=O)O)c1 | -6 | 18* | 0 | -14 | -7 | 0
COc1ccc(-c2nc3cnccn3c2Nc2ccc3c(c2)OCO3)cc1 | 36 | -3 | 0 | -7 | 8 | 8
COc1cc(/C=N/NC(=O)CN(Cc2ccccc2)S(=O)(=O)c2ccc3c(c2)OCCO3)ccc1O | . | 22* | -1 | -33 | -2 | 7
CCCCCc1cc(=O)oc2c(C(CCN3CCCCC3)c3ccc(OC)cc3)c(OC)cc(OC)c12 (centres undefined) | 12 | -12 | -2 | -9 | -11 | -11
O=C(NNC(=S)Nc1ccc(Br)cc1)c1ccc(N2CCOCC2)c([N+](=O)[O-])c1 | 7 | 4 | 3 | 1 | 0 | 7
NC(=O)c1c(NC(=O)c2cc(Cl)sc2Cl)sc2c1CCN(Cc1ccccc1)C2 | -2 | . | . | . | . | .
CN1C(=O)C(C)(C)c2cc(S(=O)(=O)N3CCCC3C(=O)NCc3ccc(F)cc3)ccc21 (centres undefined) | -12 | -2 | 1 | -26 | 4 | -6
CC1(C)CC(=O)C2=C(C1)c1c(ccc3ccccc13)NC2c1cc([N+](=O)[O-])cc([N+](=O)[O-])c1O (centres undefined) | 19 | 32* | 2 | -23 | 0 | 10
COC(CNC(=O)c1ccc2c3c(onc13)-c1ccccc1C2=O)OC | 12 | 0 | 27* | -82 | -57 | -44
Cc1ccccc1NCc1ccc(O)c2ncccc12 | 97* | -2 | 0 | -11 | -8 | -2
Cc1nc(C)c(C(=O)Nc2nc(-c3ccccn3)cs2)s1 | 157* | . | . | . | . | .
O=C(Nc1nc(-c2ccccn2)cs1)c1ccc(=O)[nH]c1 | 95* | . | . | . | . | .
Cc1cccc(NCc2ccc(O)c3ncccc23)c1 | 47* | 0 | -2 | -3 | -4 | 7
COc1ccccc1-n1c(SCc2c(C)noc2C)nc2ccsc2c1=O | 17 | . | . | . | . | .
C=CCN=c1scc(-c2ccc(C)cc2)n1/N=C/c1ccccn1 | + | . | . | . | . | .
O=C(N/N=C/c1cccc2cccnc12)c1ccccc1 | + | . | . | . | . | .
Cc1ccc(NCCN(C)C)c2c(=O)c3cc(O)ccc3sc12 | 62* | 1 | . | -10 | -19 | .
SMILES | PriA SSB inh | FadD28 binding | UGM FP inh | PrP UTR inh | PrPC TRFRET | Rv3671c inh
CC(C)C(=O)N1CCCc2ccc(NC(=O)C(=O)NC[C@H](O)c3ccoc3)cc21 | -3 | . | . | . | . | .
CCC(=O)c1ccc(OCC(O)CNCCc2ccc(Cl)cc2)cc1 (centres undefined) | 40* | -1 | 2 | -19 | -8 | -5
CCCSc1nnc(NC(=O)CSc2sc3c(O)cc(=O)[nH]c3c2C#N)s1 | 4 | 16* | 1 | -26 | 6 | -10
COc1ccccc1C(=O)N1CCN(c2nccn2-c2ccc(C)cc2)CC1 | 68 | . | . | . | . | .
O=C(O)c1cc(N/N=C/c2c(O)ccc3ccccc23)ccc1Cl | . | 20* | 1 | -31 | -6 | -1
COc1ccc(OC)c(NC(=O)CSc2nccn2-c2ccc(F)cc2)c1 | 54* | . | . | . | . | .
CC(=NNc1ccc(Cl)c(C(=O)O)c1)c1cccc2ccccc12 | -19 | . | . | . | . | .
